Laboratory results: PubChem BioAssay (NCATS)
Results filed as inconclusive are left out. Where a call stands in place of a potency, no number is given. A number with no mark means an inactive call. The source made the active and inactive calls. Calls come from the whole dose curve; as a rule, active = well fitted curve in the direction sought with a large enough effect; inconclusive = small, poorly fitted or top-dose-only effect, or another doubt; inactive = no such curve, though single readings can be large; an effect the other way counts as inactive or inconclusive.

Experiments:
[1] = target: Rap guanine nucleotide exchange factor 3 (Homo sapiens) (UniProt O95398); experiment: Confirmatory qHTS for antagonist of cAMP-regulated guanine nucleotide exchange factor 3 (EPAC1) (AID 1645880); settings: EPAC1 Rap1B-BODIPY-GDP exchange, fluorescence; series mostly up to 115 µM; note: nearly all actives have a fitted effect of over 55% in size; note: potency is the fitted concentration of half-maximal effect
How it was run: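 Released BODIPY-GDP fluoresces less than Rap1-bound BODIPY-GDP; the signal is followed at 480/540 nm at 5-min intervals over 30 min, after 5 min at room temperature. Reactions contain 100 nM EPAC1, 250 nM RAP1B-BODIPY-GDP and 50 uM GDP; results are normalized to ATA and DMSO.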

[2] = target: Rap guanine nucleotide exchange factor 3 (Homo sapiens) (UniProt O95398); experiment: Confirmatory qHTS for agonist of cAMP-regulated guanine nucleotide exchange factor 3 (EPAC1) (AID 1645881); settings: EPAC1 Rap1B BODIPY-GDP exchange fluorescence; series mostly up to 154 µM;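 note: EPAC1 catalysed release of BODIPY-GDP from Rap1B seen as fluorescence loss; nearly all actives have a fitted effect of over 75% in size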
[3] = target: Rap guanine nucleotide exchange factor 4 (Homo sapiens) (UniProt Q8WZA2); experiment: Confirmatory qHTS for agonist of cAMP-regulated guanine nucleotide exchange factor 4 (EPAC2) (AID 1645884); settings: EPAC2 GEF activity, Rap1B-BODIPY-GDP fluorescence; series mostly up to 154 µM;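 note: nucleotide exchange releases bodipy-GDP from Rap1 and this lowers its fluorescence; nearly all actives have a fitted effect of over 65% in size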
[4] = target: Rap guanine nucleotide exchange factor 4 (Homo sapiens) (UniProt Q8WZA2); experiment: Confirmatory qHTS for antagonist of cAMP-regulated guanine nucleotide exchange factor 4 (EPAC2) (AID 1645885); settings: EPAC2 Rap1B-BODIPY-GDP exchange fluorescence, biochemical; series mostly up to 12.7 µM; note: nearly all actives have a fitted effect of over 25% in size; note: potency is the fitted concentration of half-maximal effect
[5] = target: Rap guanine nucleotide exchange factor 3 (Homo sapiens) (UniProt O95398); experiment: Counterscreen qHTS for antagonist of cAMP-regulated guanine nucleotide exchange factor 3 (EPAC1) (AID 1645888); settings: Rap1B-BODIPY-GDP nucleotide exchange, fluorescence; series mostly up to 154 µM
How it was run: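 Rap1B-BODIPY-GDP 250 nM + GDP 50 uM; cpds 7-pt, final 9.74 nM–152 uM (activator mode) or from 7.32 nM upwards (inhibitor mode); RT; FI 480/540 nm at 5 and 30 min, then ± cAMP, reread.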

Rap guanine nucleotide exchange factor 3 (Homo sapiens), sequence (O95398 whole entry, looked up): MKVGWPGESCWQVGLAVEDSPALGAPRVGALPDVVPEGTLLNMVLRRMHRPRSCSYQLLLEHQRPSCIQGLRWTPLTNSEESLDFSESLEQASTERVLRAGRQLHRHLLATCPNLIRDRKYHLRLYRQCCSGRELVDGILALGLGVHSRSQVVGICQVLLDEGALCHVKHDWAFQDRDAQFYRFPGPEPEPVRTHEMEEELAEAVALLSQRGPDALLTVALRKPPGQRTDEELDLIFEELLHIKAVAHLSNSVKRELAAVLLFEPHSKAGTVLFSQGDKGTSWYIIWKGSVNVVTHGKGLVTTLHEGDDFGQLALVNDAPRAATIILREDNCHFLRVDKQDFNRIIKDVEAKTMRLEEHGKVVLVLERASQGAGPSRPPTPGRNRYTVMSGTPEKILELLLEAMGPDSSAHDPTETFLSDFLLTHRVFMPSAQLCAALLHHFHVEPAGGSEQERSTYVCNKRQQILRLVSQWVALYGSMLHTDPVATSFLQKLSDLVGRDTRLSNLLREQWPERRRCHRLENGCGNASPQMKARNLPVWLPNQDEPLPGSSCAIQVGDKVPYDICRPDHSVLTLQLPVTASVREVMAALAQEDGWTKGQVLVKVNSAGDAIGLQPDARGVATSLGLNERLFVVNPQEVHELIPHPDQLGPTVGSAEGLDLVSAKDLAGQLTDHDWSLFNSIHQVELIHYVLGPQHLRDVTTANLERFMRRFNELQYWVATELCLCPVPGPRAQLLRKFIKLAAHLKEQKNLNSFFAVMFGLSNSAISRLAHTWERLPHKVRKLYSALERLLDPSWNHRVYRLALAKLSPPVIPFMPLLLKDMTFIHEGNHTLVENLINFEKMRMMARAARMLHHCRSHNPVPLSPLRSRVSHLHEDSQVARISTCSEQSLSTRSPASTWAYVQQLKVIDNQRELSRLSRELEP
Rap guanine nucleotide exchange factor 4 (Homo sapiens), sequence (Q8WZA2 whole entry, looked up): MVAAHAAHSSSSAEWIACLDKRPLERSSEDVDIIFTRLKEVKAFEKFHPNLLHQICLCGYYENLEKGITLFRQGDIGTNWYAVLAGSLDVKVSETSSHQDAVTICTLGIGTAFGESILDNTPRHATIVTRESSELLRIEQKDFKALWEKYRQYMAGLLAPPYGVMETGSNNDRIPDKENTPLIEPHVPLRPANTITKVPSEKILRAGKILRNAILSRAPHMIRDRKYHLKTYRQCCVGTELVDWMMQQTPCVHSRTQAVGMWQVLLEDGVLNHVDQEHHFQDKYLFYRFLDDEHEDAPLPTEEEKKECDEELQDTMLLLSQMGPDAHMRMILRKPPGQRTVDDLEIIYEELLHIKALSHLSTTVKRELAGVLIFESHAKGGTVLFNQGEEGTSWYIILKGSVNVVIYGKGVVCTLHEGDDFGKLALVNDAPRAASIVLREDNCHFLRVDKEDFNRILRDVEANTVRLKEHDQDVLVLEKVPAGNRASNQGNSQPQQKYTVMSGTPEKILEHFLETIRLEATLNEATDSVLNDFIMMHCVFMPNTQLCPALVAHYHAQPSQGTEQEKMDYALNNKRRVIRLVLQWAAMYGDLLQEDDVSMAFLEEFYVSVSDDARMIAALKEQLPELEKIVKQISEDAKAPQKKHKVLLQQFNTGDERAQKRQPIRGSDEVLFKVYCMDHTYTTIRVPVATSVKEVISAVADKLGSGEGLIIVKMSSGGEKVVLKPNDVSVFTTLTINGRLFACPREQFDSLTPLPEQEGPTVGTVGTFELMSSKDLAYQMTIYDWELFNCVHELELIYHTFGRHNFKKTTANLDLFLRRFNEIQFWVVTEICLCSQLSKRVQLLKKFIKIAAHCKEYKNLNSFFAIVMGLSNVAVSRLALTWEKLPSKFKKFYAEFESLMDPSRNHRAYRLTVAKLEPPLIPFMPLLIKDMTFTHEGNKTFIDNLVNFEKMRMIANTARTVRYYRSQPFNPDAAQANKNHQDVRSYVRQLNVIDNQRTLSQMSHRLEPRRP

SMILES	Potency [1]	Potency [2]	activation [3]	Potency [4]	Potency [3]	Potency [5]
CC(C)N(C(=O)Nc1ccc2nsnc2c1)C(C)C	22.4 µM (active)	inactive	2.55% [at 17.1 µM, percent relative to cAMP agonist control]	inactive		
COc1cc2c3nnc(-c4ccccc4)c-3cn(Cc3ccc(F)cc3)c2cc1OC	inactive	inactive		inactive	inactive	
O=C1NC(=Nc2ccccc2Cl)S/C1=C\c1cc([N+](=O)[O-])ccc1O	53.6 µM (active)	inactive		26.9 µM (active)	inactive	inactive
Cc1cccc(NC(=O)CC2Nc3cccc4cccc(c34)NC2=O)c1 (stereo not given)	75.7 µM (active)	inactive		inactive	inactive	
COc1ccc(Cl)cc1NC(=O)CN(C)C(=O)c1cc2c(s1)CCC(C)C2 (stereo not given)	inactive	inactive		inactive	inactive	
COc1ccc(NC(=O)C2=NN(c3ccccc3)C(=O)CC2)cn1	inactive	inactive		inactive	inactive	inactive
O=C(NCc1ccc(F)cc1)c1ccc2c(=O)n3c(nc2c1)CCCCC3	inactive	inactive		inactive	inactive	
CC1Cc2nc(SCC(=O)OCc3ccccc3)n(C)c(=O)c2S1 (stereo not given)	inactive	inactive	3.71% [at 17.1 µM, percent relative to cAMP agonist control]	inactive		
CCOC(=O)N1CCC(N2CCOc3ccc(CN4CCC(O)(c5cccnc5)CC4)cc3C2)CC1	inactive	inactive		inactive	inactive	
COc1cc(CCN(C(=O)c2cccc(S(C)(=O)=O)c2)C(CCc2ccccc2)c2nc3ccccc3[nH]2)cc(OC)c1 (stereo not given)	inactive	inactive		inactive	inactive	
C(=C\c1nccc2ccccc12)/c1ccc(N2CCOCC2)cc1	inactive	inactive		inactive	inactive	
Cc1cc(=O)n(Cc2cccc(Cl)c2)c2c1c(C)nn2C	inactive	inactive		inactive	inactive	inactive
CC(=O)c1ccc(NC(=O)CC2Nc3cccc4cccc(c34)NC2=O)cc1 (stereo not given)	75.7 µM (active)	inactive		inactive	inactive	
